# Results reported in PubChem BioAssay AID434970 (Sanford-Burnham Center for Chemical Genomics, 2010).
# Hit rate of the full screen: of about 11,000 compounds, about 310 (2.8%) were called active. Cut-off read from the data, not from the text of the source: active = activity change below about -85%; inactive = the rest. The sample as a whole holds a higher share of actives than the screen did.
# System: intestinal alkaline phosphatase [Mus musculus]
# Assay: activators of mouse IAP, confirmation, biochemical, luminescence, single concentration (AID 434970)
# Details: purified mouse IAP, CDP-Star luminescence, 30 min, at 10 µM; activation factor: measured here: IAP activation factor, stronger effect = higher value; activity change, negative = activation: stronger effect = lower value
Compound,activation factor,"activity change, negative = activation"
C/C(=N\NC(=O)c1nn(C)cc1Br)c1cccc(NC(=O)C2CCCC2)c1,1.03,-3.45% (inactive)
CC(C)(C)c1nc(NC(=O)Nc2ccccc2)sc1Br,2.12,-112% (active)
COc1cc2c(cc1NC(=O)Nc1ccc(C)cc1)oc1ccccc12,1.18,-18.4% (inactive)
CCn1nnnc1SCC(=O)Nc1cc(C)on1,0.966,3.35% (inactive)
Cc1cc(C)c(S(=O)(=O)NNC(=O)C2CCN(Cc3ccccc3)CC2)c(C)c1,0.968,3.2% (inactive)
C[C@H](CO)N1C[C@H](C)[C@H](CN(C)Cc2ccccc2)Oc2ccc(NC(=O)Nc3ccc(F)cc3)cc2C1=O,1.54,-53.5% (inactive)
COc1cccc(NC(=O)Nc2cc(Cl)ccc2C)c1,1.41,-40.7% (inactive)
Cc1ccc(NC(=O)C2CCN(C(=O)NC3CCCCC3)CC2)c(C)c1,1.02,-1.95% (inactive)
CCCc1cc(=O)oc2cc3occ(C)c3cc12,0.917,8.35% (inactive)
N#CCCn1c(=S)[nH]c2ccccc21,0.98,2% (inactive)
Cc1cc2nc(C)n(CCCNC(=O)Nc3cccc4ccccc34)c2cc1C,2.18,-118% (active)
COc1ccc(S(=O)(=O)N2CCC(C(=O)Nc3cccc(Cl)c3)CC2)cc1OC,1.62,-61.7% (inactive)
CCn1c(=O)c(C(=O)NCCN2CCCCC2)c(O)c2ccccc21,0.851,14.8% (inactive)
Cc1cnc(NC(=O)c2ccco2)s1,0.954,4.55% (inactive)
Cc1ccc(Nc2nc(CSc3nnnn3C)cs2)cc1,0.806,19.4% (inactive)
Cc1cc(C)cc(NC(=O)Nc2ccc3c(c2)N(C)C(=O)CS3)c1,2.54,-154% (active)
COc1ccc(CCNC(=O)CC2COc3ccccc3O2)cc1OC (stereo not drawn),1.06,-5.55% (inactive)
CN(CC(=O)NC(c1ccccc1)c1ccccc1)Cc1nc2ccccc2c(=O)[nH]1,2.71,-171% (active)
COCCNC(=O)CN(C)S(=O)(=O)c1ccc2c(c1)OCCO2,0.928,7.15% (inactive)
N#C/C(=C/c1ccco1)C(N)=S,0.434,56.5% (inactive)
Cn1c(=O)cc(SCC(=O)Nc2cccnc2)c2ccccc21,0.952,4.8% (inactive)
O=C(Nc1ccccc1-c1ccccc1)NC1CC2CCCC(C1)N2CCc1ccccc1 (stereo not drawn),1.76,-76.2% (inactive)
CCOC(=O)c1cnc(SCc2cccc(C)c2)nc1N,1.08,-7.85% (inactive)
COc1cccc(NC(=O)C2CCN(Cc3cnn(-c4ccccc4)c3-n3cccc3)CC2)c1,2.01,-101% (active)
